Data taken from paper PMC9911399, “Two distinct binding modes provide the RNA-binding protein RbFox with extraordinary sequence specificity”.
Positions count from the first letter of the chain named. The full ranking holds about 16,000 sequences; the median of “ka relative to ugcaugu” is about 0.096, and the highest 2% start at about 0.35. The full list was thinned out, with the highest values kept by preference.

B1: UACUCAU (DNA:RNA)
RNA: GGGAGACCGGAAUUCAGAUUGUCCUACUCAUUUAAAUCCCGUCGUAGCCACCA
DNA 1: CAATCTGAATTCCGGTCTCCC
DNA 2: TGGTGGCTACGACGGGATT
B2: CUACUCU (DNA:RNA)
RNA: B1 RNA with U25C, A26U, C27A, U28C, C29U, A30C
DNA 1: CAATCTGAATTCCGGTCTCCC
DNA 2: TGGTGGCTACGACGGGATT
B3: ACAGGAC (DNA:RNA)
RNA: B1 RNA with U25A, A26C, C27A, U28G, C29G, U31C
DNA 1: CAATCTGAATTCCGGTCTCCC
DNA 2: TGGTGGCTACGACGGGATT
B4: GGGAGUU (DNA:RNA)
RNA: B1 RNA with U25G, A26G, C27G, U28A, C29G, A30U
DNA 1: CAATCTGAATTCCGGTCTCCC
DNA 2: TGGTGGCTACGACGGGATT
B5: CUCGGGU (DNA:RNA)
RNA: B1 RNA with U25C, A26U, U28G, C29G, A30G
DNA 1: CAATCTGAATTCCGGTCTCCC
DNA 2: TGGTGGCTACGACGGGATT
B6: AACUACA (DNA:RNA)
RNA: B1 RNA with U25A, C29A, A30C, U31A
DNA 1: CAATCTGAATTCCGGTCTCCC
DNA 2: TGGTGGCTACGACGGGATT
B7: GCUCAGC (DNA:RNA)
RNA: GGGAGACCGGAAUUCAGAUUGUCCGCUCAGCUUAAAUCCCGUCGUAGCCACCA
DNA 1: CAATCTGAATTCCGGTCTCCC
DNA 2: TGGTGGCTACGACGGGATT
B8: GGGUUUU (DNA:RNA)
RNA: B1 RNA with U25G, A26G, C27G, C29U, A30U
DNA 1: CAATCTGAATTCCGGTCTCCC
DNA 2: TGGTGGCTACGACGGGATT
B9: GGGUUUG (DNA:RNA)
RNA: B7 RNA with C26G, U27G, C28U, A29U, G30U, C31G
DNA 1: CAATCTGAATTCCGGTCTCCC
DNA 2: TGGTGGCTACGACGGGATT
B10: GUCGGGU (DNA:RNA)
RNA: B7 RNA with C26U, U27C, C28G, A29G, C31U
DNA 1: CAATCTGAATTCCGGTCTCCC
DNA 2: TGGTGGCTACGACGGGATT
B11: GGGUUGU (DNA:RNA)
RNA: B7 RNA with C26G, U27G, C28U, A29U, C31U
DNA 1: CAATCTGAATTCCGGTCTCCC
DNA 2: TGGTGGCTACGACGGGATT
B12: GGGGGGU (DNA:RNA)
RNA: B7 RNA with C26G, U27G, C28G, A29G, C31U
DNA 1: CAATCTGAATTCCGGTCTCCC
DNA 2: TGGTGGCTACGACGGGATT
B13: GUCCGGG (DNA:RNA)
RNA: B7 RNA with C26U, U27C, A29G, C31G
DNA 1: CAATCTGAATTCCGGTCTCCC
DNA 2: TGGTGGCTACGACGGGATT
B14: AAGCAAG (DNA:RNA)
RNA: B7 RNA with G25A, C26A, U27G, G30A, C31G
DNA 1: CAATCTGAATTCCGGTCTCCC
DNA 2: TGGTGGCTACGACGGGATT
B15: UGCCAGG (DNA:RNA)
RNA: B7 RNA with G25U, C26G, U27C, C31G
DNA 1: CAATCTGAATTCCGGTCTCCC
DNA 2: TGGTGGCTACGACGGGATT
B16: UCCCAGC (DNA:RNA)
RNA: B7 RNA with G25U, U27C
DNA 1: CAATCTGAATTCCGGTCTCCC
DNA 2: TGGTGGCTACGACGGGATT
B17: AAUUCGA (DNA:RNA)
RNA: B1 RNA with U25A, C27U, A30G, U31A
DNA 1: CAATCTGAATTCCGGTCTCCC
DNA 2: TGGTGGCTACGACGGGATT
B18: GGUACUG (DNA:RNA)
RNA: B7 RNA with C26G, C28A, A29C, G30U, C31G
DNA 1: CAATCTGAATTCCGGTCTCCC
DNA 2: TGGTGGCTACGACGGGATT
B19: CGCAUCU (DNA:RNA)
RNA: B1 RNA with U25C, A26G, U28A, C29U, A30C
DNA 1: CAATCTGAATTCCGGTCTCCC
DNA 2: TGGTGGCTACGACGGGATT
B20: GCAUCUU (DNA:RNA)
RNA: B1 RNA with U25G, A26C, C27A, A30U
DNA 1: CAATCTGAATTCCGGTCTCCC
DNA 2: TGGTGGCTACGACGGGATT
B21: GCGCAUC (DNA:RNA)
RNA: B7 RNA with U27G, G30U
DNA 1: CAATCTGAATTCCGGTCTCCC
DNA 2: TGGTGGCTACGACGGGATT
B22: CCGCAUC (DNA:RNA)
RNA: B7 RNA with G25C, U27G, G30U
DNA 1: CAATCTGAATTCCGGTCTCCC
DNA 2: TGGTGGCTACGACGGGATT
B23: GCAUCUC (DNA:RNA)
RNA: B7 RNA with U27A, C28U, A29C, G30U
DNA 1: CAATCTGAATTCCGGTCTCCC
DNA 2: TGGTGGCTACGACGGGATT
B24: GCAUAUC (DNA:RNA)
RNA: B7 RNA with U27A, C28U, G30U
DNA 1: CAATCTGAATTCCGGTCTCCC
DNA 2: TGGTGGCTACGACGGGATT
B25: GGUACGA (DNA:RNA)
RNA: B7 RNA with C26G, C28A, A29C, C31A
DNA 1: CAATCTGAATTCCGGTCTCCC
DNA 2: TGGTGGCTACGACGGGATT
B26: ACUUUAC (DNA:RNA)
RNA: B7 RNA with G25A, C28U, A29U, G30A
DNA 1: CAATCTGAATTCCGGTCTCCC
DNA 2: TGGTGGCTACGACGGGATT
B27: GACGUGU (DNA:RNA)
RNA: B1 RNA with U25G, U28G, C29U, A30G
DNA 1: CAATCTGAATTCCGGTCTCCC
DNA 2: TGGTGGCTACGACGGGATT
B28: AGUGAAA (DNA:RNA)
RNA: B7 RNA with G25A, C26G, C28G, G30A, C31A
DNA 1: CAATCTGAATTCCGGTCTCCC
DNA 2: TGGTGGCTACGACGGGATT
B29: AGUUGGG (DNA:RNA)
RNA: B7 RNA with G25A, C26G, C28U, A29G, C31G
DNA 1: CAATCTGAATTCCGGTCTCCC
DNA 2: TGGTGGCTACGACGGGATT
B30: ACUUACC (DNA:RNA)
RNA: B7 RNA with G25A, C28U, G30C
DNA 1: CAATCTGAATTCCGGTCTCCC
DNA 2: TGGTGGCTACGACGGGATT
B31: GACUUUG (DNA:RNA)
RNA: B1 RNA with U25G, C29U, A30U, U31G
DNA 1: CAATCTGAATTCCGGTCTCCC
DNA 2: TGGTGGCTACGACGGGATT

Target: T1, RBFOX1 RRM RbFoxmut (Fox-RRM*) (Homo sapiens, UniProt Q9NWB1 109-208, R118D;E147R;N151S;E152T)
T1 sequence: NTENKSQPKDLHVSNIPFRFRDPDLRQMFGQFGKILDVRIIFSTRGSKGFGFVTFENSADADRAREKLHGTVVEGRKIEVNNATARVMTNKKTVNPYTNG
Test: EMSA; HiTS-Eq, 1 nM pool, 10 min; buffer printed only for the single-RNA assays: 10 mM Tris pH 7.5, 150 mM NaCl, 3.4 mM EDTA, 0.001% NP-40, 30 C
Conditions: tags: His6 N-terminal (pET28a); label: 5' 32P
Summary of the method: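 Relative association constants, normalised to the cognate motif, were derived by comparing read counts of each RNA species with those of the control reaction. The RNA sequenced was the free fraction, separated by 8% native PAGE after a 10 min equilibration in 50 µL of 1 nM 5′-radiolabelled RNA (7 randomized nucleotides) with increasing concentrations of purified wild-type or mutant RbFox RRM.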

Q: How did the binding signal turn out when B1 was run?
A: 0.0982 KA relative to UGCAUGU

Q: Which binding signal does the source give for B2 here?
A: 0.0641 KA relative to UGCAUGU

Q: Which binding signal does the source give for B3 here?
A: 0.0906 KA relative to UGCAUGU

Q: How did the binding signal turn out when B4 was run?
A: 0.09 KA relative to UGCAUGU

Q: With B5 as the binder, how does the binding signal read?
A: 0.0903 KA relative to UGCAUGU

Q: B6 was tested. Which binding signal did it give?
A: 0.121 KA relative to UGCAUGU

Q: For B7, which binding signal is on record?
A: 0.0895 KA relative to UGCAUGU

Q: Which binding signal does the source give for B8 here?
A: 0.0749 KA relative to UGCAUGU

Q: How did the binding signal turn out when B9 was run?
A: 0.741 KA relative to UGCAUGU

Q: With B10 as the binder, how does the binding signal read?
A: 0.132 KA relative to UGCAUGU

Q: Which binding signal does the source give for B11 here?
A: 0.448 KA relative to UGCAUGU

Q: How did the binding signal turn out when B12 was run?
A: 0.0952 KA relative to UGCAUGU

Q: With B13 as the binder, how does the binding signal read?
A: 0.0861 KA relative to UGCAUGU

Q: With B14 as the binder, how does the binding signal read?
A: 0.103 KA relative to UGCAUGU

Q: B15 was tested. Which binding signal did it give?
A: 0.0858 KA relative to UGCAUGU

Q: With B16 as the binder, how does the binding signal read?
A: 0.1 KA relative to UGCAUGU

Q: B17 was tested. Which binding signal did it give?
A: 0.0737 KA relative to UGCAUGU

Q: With B18 as the binder, how does the binding signal read?
A: 0.112 KA relative to UGCAUGU

Q: For B19, which binding signal is on record?
A: 0.395 KA relative to UGCAUGU

Q: How did the binding signal turn out when B20 was run?
A: 0.33 KA relative to UGCAUGU

Q: With B21 as the binder, how does the binding signal read?
A: 0.49 KA relative to UGCAUGU

Q: B22 was tested. Which binding signal did it give?
A: 0.258 KA relative to UGCAUGU

Q: Which binding signal does the source give for B23 here?
A: 0.135 KA relative to UGCAUGU

Q: With B24 as the binder, how does the binding signal read?
A: 0.073 KA relative to UGCAUGU

Q: B25 was tested. Which binding signal did it give?
A: 0.165 KA relative to UGCAUGU

Q: Which binding signal does the source give for B26 here?
A: 0.114 KA relative to UGCAUGU

Q: How did the binding signal turn out when B27 was run?
A: 0.15 KA relative to UGCAUGU

Q: With B28 as the binder, how does the binding signal read?
A: 0.095 KA relative to UGCAUGU

Q: B29 was tested. Which binding signal did it give?
A: 0.0708 KA relative to UGCAUGU

Q: B30 was tested. Which binding signal did it give?
A: 0.0997 KA relative to UGCAUGU

Q: With B31 as the binder, how does the binding signal read?
A: 0.0901 KA relative to UGCAUGU
